Assay results taken from PubChem BioAssay AID651906 (Vanderbilt Specialized Chemistry Center, 2012).
Activity calls are given as the source filed them. How the calls were made is not given here.

Target: Protein deacetylase HDAC6 (Homo sapiens) (UniProt Q9UBN7)
Assay: inhibitors of recombinant human HDAC6 – biochemical, selectivity assay for E-cadherin restoration project, profiling panel (AID 651906)
Conditions: recombinant HDAC6, fluorogenic peptide substrate; series mostly up to 10 µM

Protein deacetylase HDAC6 (Homo sapiens), sequence (Q9UBN7 whole entry, looked up): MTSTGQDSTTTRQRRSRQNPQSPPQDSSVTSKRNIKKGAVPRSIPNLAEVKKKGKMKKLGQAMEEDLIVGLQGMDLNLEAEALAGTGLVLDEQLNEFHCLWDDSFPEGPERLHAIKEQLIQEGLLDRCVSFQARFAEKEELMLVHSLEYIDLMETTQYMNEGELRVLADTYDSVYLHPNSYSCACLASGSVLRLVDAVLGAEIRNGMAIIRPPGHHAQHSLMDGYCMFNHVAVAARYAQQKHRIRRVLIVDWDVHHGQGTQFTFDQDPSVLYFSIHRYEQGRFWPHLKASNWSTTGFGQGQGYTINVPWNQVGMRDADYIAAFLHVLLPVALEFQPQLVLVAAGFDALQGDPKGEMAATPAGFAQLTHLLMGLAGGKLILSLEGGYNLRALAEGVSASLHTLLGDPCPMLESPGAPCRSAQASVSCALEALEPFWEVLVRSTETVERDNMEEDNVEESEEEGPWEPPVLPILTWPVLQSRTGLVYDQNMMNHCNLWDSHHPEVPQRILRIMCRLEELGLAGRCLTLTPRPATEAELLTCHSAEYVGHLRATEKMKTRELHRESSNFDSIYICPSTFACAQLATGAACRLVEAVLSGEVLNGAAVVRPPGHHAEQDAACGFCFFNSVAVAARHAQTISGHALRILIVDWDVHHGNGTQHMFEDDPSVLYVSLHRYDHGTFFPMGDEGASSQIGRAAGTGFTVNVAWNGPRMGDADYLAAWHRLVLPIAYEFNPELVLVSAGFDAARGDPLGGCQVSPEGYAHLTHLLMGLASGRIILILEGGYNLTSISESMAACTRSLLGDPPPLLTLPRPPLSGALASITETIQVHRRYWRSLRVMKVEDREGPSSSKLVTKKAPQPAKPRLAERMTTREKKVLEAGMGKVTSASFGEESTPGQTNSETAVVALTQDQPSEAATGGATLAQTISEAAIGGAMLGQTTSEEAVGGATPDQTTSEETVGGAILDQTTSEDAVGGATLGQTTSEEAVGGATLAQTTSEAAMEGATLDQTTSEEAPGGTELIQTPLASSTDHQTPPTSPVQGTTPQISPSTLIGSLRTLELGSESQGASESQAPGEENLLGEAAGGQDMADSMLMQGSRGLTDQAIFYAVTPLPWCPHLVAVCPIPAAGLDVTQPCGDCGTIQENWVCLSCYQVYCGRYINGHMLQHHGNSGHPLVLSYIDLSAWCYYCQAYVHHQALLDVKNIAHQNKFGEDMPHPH

For `O=C(NCCCNC(=O)c1ccc[nH]c1=O)c1cc(-c2ccccc2)on1`, the outcome was “inactive”.
